High-throughput results (PubChem)
This is a sample that favours compounds with a hit; in the whole collection about 10% have one here.
HP1b binding inh: HTS for Inhibitors of HP1-beta Chromodomain Interactions with Methylated Histone Tails; Chromobox protein homolog 1 (Homo sapiens), P83916; AlphaScreen HP1-beta / biotin-H3K9me3 peptide binding; Potency, µM (series often up to 114 µM), actives largely listed as inhibitors; actives 0.56% (n = 390,000); AID 540317, 2011; also: nearly all actives have a fitted effect of over 70% in size
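HP1-beta protein (50 nM final) preincubated 30 min at room temperature with biotinylated H3(1-18)K9me3 peptide (50 nM) in PBS pH 7.4, 0.01% Tween-20, then compound added for 30 min. AlphaScreen streptavidin donor/nickel chelate acceptor beads (10 ug/mL final), 30 min dark, luminescence read.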
JMJD2A Tudor: qHTS Assay for Inhibitors of JMJD2A-Tudor Domain; AlphaScreen JMJD2A-Tudor / H3K4me3 peptide binding; Potency, µM (top dose mostly 114 µM), hits mostly inhibitors; actives 4.4% (n = 390,000); also: nearly all actives have a fitted effect of over 50% in size
BAZ2B block: qHTS Assay for Inhibitors of BAZ2B. Bromodomain adjacent to zinc finger domain protein 2B (Homo sapiens), Q9UIF8. AlphaScreen BAZ2B-H3K14Ac peptide displacement. Potency, µM (series often up to 114 µM), hits mostly inhibitors. actives 4.4% (n = 360,000); also: nearly all actives have a fitted effect of over 60% in size
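Multi-concentration screen (max 110 uM) measuring displacement of acetylated histone H3 peptide from BAZ2B by AlphaScreen, using 50 nM protein, 50 nM peptide and 10 ug/mL streptavidin donor plus Ni-chelate acceptor beads.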
Six1-Eya2 inh: qHTS Assay for Inhibitors of the Six1/Eya2 Interaction | Homeobox protein SIX1 (Homo sapiens) + Protein phosphatase EYA2 (Homo sapiens), … | AlphaScreen GST-Six1/His-Eya2 binding, biochemical; active compounds read low | activity change, % (test concentration not listed) | actives 0.56% (n = 360,000) | AID 651725, 2012; in the data active = activity change below about -65%; inconclusive = mostly about -30% to -63%
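AlphaScreen with GST-Six1 and His-Eya2 (5X mix: 250 nM and 500 nM), glutathione donor and nickel acceptor beads; buffer 50 mM Tris pH 8.0, 300 mM NaCl, 1 mM TCEP; 1 h at 37 C in the dark.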
CtBP-E1A blk: qHTS Assay for Inhibitors of the CtBP/E1A Interaction; CtBP / adenovirus E1A interaction (AlphaScreen); AlphaScreen GST-E1A/His-CtBP binding, 1536-well; active compounds read low; activity change, % (no concentration beside the values); actives 0.49% (n = 340,000); AID 651724, 2012; in the data active = activity change below about -65%; inconclusive = mostly about -30% to -63%
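Protein mix (5X: 125 nM each GST-E1A, His-CtBP) was incubated with pinned compound 2 h at 37 deg C in dark, in 50 mM Tris pH 8.0 buffer with 300 mM NaCl. Glutathione donor and nickel acceptor beads followed; AlphaScreen signal read after 1 h.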
G9a inh: qHTS Assay for Inhibitors of Histone Lysine Methyltransferase G9a. G9a H3K9 monomethylation, AlphaScreen, 2 h. Histone-lysine N-methyltransferase EHMT2 (Homo sapiens), Q96KQ7. Potency, µM (doses to about 102 µM), most hits filed as inhibitors. actives 8.8% (n = 350,000). AID 504332, 2011; also: nearly all actives have a fitted effect of over 75% in size
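Compounds were preincubated with 20 nM G9a for 15 min, after which biotinylated H3K9 peptide (500 nM) and SAM (20 uM) started a 2 h room-temperature reaction. Monomethylated product was quantified by antibody-based AlphaScreen chemiluminescence.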
A number is an active result; . = inactive; ? = inconclusive; / = not tested or not shown; [ ] = remark or other dose. Unless noted, calls follow the shape of the dose curve; as a rule, active = well fitted inhibition curve with a large enough effect; inconclusive = small, poorly fitted or top-dose-only effect; inactive = no such curve, though single readings can be large or run the other way.

SMILES | HP1b binding inh | JMJD2A Tudor | BAZ2B block | Six1-Eya2 inh | CtBP-E1A blk | G9a inh
S=c1nc(Cc2ccccc2)[nH]c2ccccc12 | . | . | . | . | . | .
C#CCOCCOCCOCCNc1nc(N2CCN(C(=O)[C@H]([C@@H](C)CC)n3cc([C@@H](N)CO)nn3)CC2)nc(N2CCN(C(=O)[C@H]([C@@H](C)CC)n3cc([C@@H](N)CO)nn3)CC2)n1 | / | / | 22.4µM | / | / | .[12.7 µM]
O=C(NCC1CC1)C1Cc2c(-c3ccc4c(c3)OCO4)ccnc2O1 (stereo not drawn) | / | / | / | . | . | /
CCOc1cc(C(=O)Nc2ccc(N3CCN(C(C)=O)CC3)cc2)cc(OCC)c1OCC | . | . | . | . | . | ?
CC1CN(C2CCN(S(=O)(=O)c3ccc(F)cc3)CC2)CC(C)O1 (stereo not drawn) | ? | 2.8µM | 32µM | . | . | 10µM
COc1cc(N2CCCC2)c(OC)cc1/C=C(/C#N)c1cccc(F)c1 | ? | 20µM | 22µM | -72 | ? | ?
COc1ccccc1CN1CCc2c([nH]c3ccccc23)C1 | ? | 20µM | 50µM | . | / | 7.1µM
Clc1cccc(-c2nc3ccc(Br)cn3c2Cc2ccsc2)c1 | / | / | / | . | . | /
COc1ccc(CCCc2n[nH]c(=S)o2)cc1 | . | . | ? | . | . | ?
COc1ccc(S(=O)(=O)N2CCN(Cc3cc(OC)c(O)c(OC)c3)CC2)cc1 | ? | 22µM | 50µM | . | . | 7.1µM
CN1CCc2c(sc3c2C(=O)NC(c2ccc(C(C)(C)C)cc2)N3)C1 (stereo not drawn) | . | ? | . | / | / | 8.9µM
Cc1cccc(CN2CCSCC2)c1 | ? | 20µM | ? | . | . | ?
Cc1cc(OCC(=O)NNC(=S)NC(=O)c2ccc(Br)o2)ccc1Cl | . | . | . | . | . | 32µM
CC1(C)OC2CC3C4CC=C5CC(O)CCC5(C)C4CCC3(C)C2(C(=O)CO)O1 (stereo not drawn) | . | . | / | . | . | /
Cc1cc2nc(CO)[nH]c2cc1C | . | . | . | . | / | .
Cc1ccccc1Cn1cc(CCC(=O)N2CCOCC2)c2ccccc21 | . | . | . | . | . | ?
COc1ccc(C(=O)OCC(=O)NCc2ccco2)cc1OC | . | . | . | . | . | 44.7µM
C#CCOCCOCCOCCNc1nc(N2CCN(C(=O)C(Cc3ccc(O)cc3)n3cc(C(N)CC(C)C)nn3)CC2)nc(N2CCN(C(=O)C(Cc3cc4ccccc4[nH]3)n3cc(C(N)C(C)CC)nn3)CC2)n1 (stereo not drawn) | / | / | 50µM | / | / | ?
O=C(c1ccc2c(c1)N(Cc1ccc(F)cc1)C(=O)c1ccccc1S2=O)N1CCC(Cc2ccccc2)CC1 (stereo not drawn) | . | . | . | / | / | ?
O=C(CN1CCCC1)NC12CC3CC(CC(C3)C1)C2 | . | . | . | . | . | .
O=C(/C=C/c1ccc([N+](=O)[O-])cc1)OCC(=O)N1CCOCC1 | . | . | / | . | . | /
CCOC(=O)c1cc2c(=O)n3ccccc3nc2n(CCOC)c1=NC(=O)c1ccncc1 | . | . | . | . | . | .[12.7 µM]
C#CCOCCOCCOCCNc1nc(N2CCN(C(=O)[C@H](CCCCN)n3cc(CCC(=O)O)nn3)CC2)nc(N2CCN(C(=O)[C@H](Cc3ccc(O)cc3)n3cc(CCO)nn3)CC2)n1 | . | . | / | . | . | /
O=[N+]([O-])c1cccnc1N1CCC(c2cc(-c3cccc(C(F)(F)F)c3)n[nH]2)CC1 | ? | .[11.4 µM] | 35.5µM | . | . | ?
CN(CC(=O)Nc1ccc(N2CCOCC2)cc1)C(=O)CCNC(=O)c1ccc(Br)cc1 | . | . | . | . | . | 44.7µM
SMILES | HP1b binding inh | JMJD2A Tudor | BAZ2B block | Six1-Eya2 inh | CtBP-E1A blk | G9a inh
Cc1[nH]c2ccccc2c1-c1csc(NC(=O)CSCC(=O)O)n1 | . | . | . | . | / | ?
O=S(=O)(Nc1cccc2cccnc12)c1cccs1 | . | 79µM | / | / | / | /
CCOc1ccc(-c2c(C(=O)N/N=C/C3CC=CCC3)nnn2-c2nonc2N)cc1 (stereo not drawn) | . | . | 79µM | . | . | .
COCCn1c(SCC(=O)c2ccc(Cl)cc2)nnc1C(C)C | . | 50.1µM | . | . | . | 11.2µM
CC1CCCN(C(=O)c2ccc(-c3ccccc3Cl)o2)C1 (stereo not drawn) | . | . | ? | . | . | 45µM
CCc1ccc(NC(=O)c2ccc3c(=O)n4nc(Nc5ccccc5C)sc4nc3c2)cc1 | . | . | . | / | / | .
O=C(NNc1cccc(Cl)n1)c1cccnc1Cl | . | . | . | . | / | .
CCOc1ccccc1NC(=O)CSc1nnc(Cc2cccn2C)n1-c1ccc(F)cc1 | . | ? | . | . | . | .
NC(=O)c1ccc(SCC(=O)OCC(=O)N2CCCC2=O)c([N+](=O)[O-])c1 | . | . | . | . | . | 50.1µM
CCOc1ncccc1C(=O)OCC(=O)c1cc(C)n(Cc2ccco2)c1C | . | ? | 50µM | . | . | ?
COc1ccc(OCC(=O)Nc2ccc(C)c(S(=O)(=O)N(C)C)c2)cc1 | . | . | . | . | . | .
CC(C)(C)c1ccc(CC(=O)N2CCC2(C)C(=O)NS(=O)(=O)c2cccc(OC(F)F)c2)cc1 (stereo not drawn) | / | / | / | . | . | /
Cc1ccc2cc3cc(C(=O)NCCCN4CCCCCC4)oc3nc2c1 | . | . | . | . | . | 45µM
Clc1cccc(-n2ncc3c(NC4CCCCC4)ncnc32)c1 | . | . | . | / | / | .
C/C(=C(/CCO)SSCC1CCCO1)N(C=O)Cc1cnc(C)nc1N (stereo not drawn) | . | . | . | . | . | 12.6µM
CC(C)CC(=O)NCc1nc2cccnc2n1Cc1ccccc1 | . | . | . | / | / | .
COc1ccccc1NC(=S)N(CCc1ccc(OC)c(OC)c1)Cc1ccccn1 | . | . | . | . | . | .
Cc1cccc(C(=O)OCC(=O)NCC2COc3ccccc3O2)c1 (stereo not drawn) | . | . | . | . | . | .
Cc1ccc2[nH]c(C)c(CCNC(=O)C3CCCCC3C(=O)OCC(F)(F)F)c2c1 (stereo not drawn) | . | 70.8µM | ? | . | . | .
C/C=C/c1cccc(-c2nc(C(=O)N3CCCCC3)cc3c2[C@H](CCO)N(C(=O)NC(C)C)C3)c1 | / | / | / | . | . | /
O=C1NCCCC1C(=O)N/N=C/c1ccccc1O (stereo not drawn) | . | . | . | ? | -71 | .
Cc1ccc2scc(N3CCc4ccccc4C3)c(=O)c2c1 | . | . | . | / | / | ?
O=C(COC(=O)C1CCCCC1C(=O)N1CCc2ccccc21)NCc1ccco1 (stereo not drawn) | . | .[11.4 µM] | 50.1µM | . | . | 28.2µM
CCN(CC)Cc1c(C(=O)N/N=C/c2cccs2)nnn1-c1nonc1N | . | . | . | . | . | .
COc1ccc2c(CC(=O)OCC(=O)Nc3ccc(C)cc3)coc2c1 | . | . | 50µM | . | . | .[12.7 µM]
Cn1c(=O)c2c(SCC(=O)NCC3CCCO3)nc(-c3ccccc3Cl)nc2n(C)c1=O (stereo not drawn) | . | . | . | . | . | .
